# The list is not random: actives were taken first. Their share in the collection is about 21%.
# Shiga inhibitor – A qHTS for Small Molecule Inhibitors of Shiga Toxin. actives 9.2% (n = 290,000). inhibition, % at 38.7 µM. Vero cells, Shiga toxin protein synthesis inhibition reporter; in the data active = inhibition mostly above about 28%, no sharp cut-off; inactive = mostly below about 43%; also: 0% is about no effect
# Pf growth 96h – Primary qHTS for delayed death inhibitors of the malarial parasite plastid, 96 hour incubation; P. falciparum luciferase reporter growth, 96 h; Potency, µM (top dose mostly 28.7 µM), for inactives: at the highest dose activity change, negative = inhibition, most hits filed as inhibitors; actives 6.9% (n = 320,000); also: potency is read from the fitted curve at half-maximal effect; % is scaled to controls: 0 for no effect and ±100 for the full control effect
#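 Delayed-death screen, second-generation endpoint: infected erythrocytes, 2% hematocrit, 0.05% parasitemia final; 96 hours at 37 C, 5% CO2; luciferase detection reagent; luminescence decrease equals reduced growth.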
# Pf growth 48h – Primary qHTS for delayed death inhibitors of the malarial parasite plastid, 48 hour incubation | P. falciparum luciferase growth in erythrocytes, 48 h | Potency, µM (series often up to 28.7 µM), for inactives: top-dose activity change, negative = inhibition, hits mostly inhibitors | actives 5.9% (n = 310,000) | AID 504832, 2011; also: potency is read from the fitted curve at half-maximal effect; % is scaled to controls: 0 for no effect and ±100 for the full control effect
#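 Erythrocytes infected with P. falciparum carrying an integrated firefly luciferase reporter (2% hematocrit, 0.1% parasitemia final) were exposed to compounds in RPMI 1640 with 0.5% Albumax at 37 C, 5% CO2. Growth inhibition was scored as reduced luminescence.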
# NS1 inh – qHTS Assay for Inhibitors of Influenza NS1 Protein Function | Potency, µM (series often up to 46.1 µM), without a hit: top-dose activity, positive = more growth | actives 0.4% (n = 270,000); calls by dose curve; also: potency is read from the fitted curve at half-maximal effect; actives are rising curves; nearly all actives have a fitted effect of over 50% in size
#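 A cell-based growth assay was used: compounds that relieve NS1-induced slow growth of budding yeast raise OD600. Assay medium was yeast nitrogen base with ammonium sulphate and -URA supplement, pH 6.0, with 2% galactose.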
# Sm TGR inh – qHTS Assay for the Inhibitors of Schistosoma Mansoni Peroxiredoxins; Schistosoma mansoni thioredoxin glutathione reductase (TGR), Q962Y6; purified TGR, DTNB reduction, TNB absorbance 405 nm; Potency, µM (top dose mostly 114 µM), inactives show at the top dose activity change, negative = inhibition, usual class: inhibitors; actives 3% (n = 360,000); AID 485364, 2010; also: potency is read from the fitted curve at half-maximal effect; % is scaled to controls: 0 for no effect and ±100 for the full control effect; nearly all actives have a fitted effect of over 60% in size
#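 TGR 20 nM + NADPH 100 uM (dispensed conc.), cpd preinc 15 min RT; start with NADPH (500 uM addition) then DTNB (15 mM addition). Kinetic TNB absorbance, 405 nm filter. Four-parameter Hill fit across titration.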
# Cycloheximide cs – Cycloheximide Counterscreen for Small Molecule Inhibitors of Shiga Toxin | AID 2314, 2010 | actives 12% (n = 300,000) | max response, % | cell reporter, cycloheximide protein synthesis inhibition counterscreen; in the data active = max response mostly above about 13%, no sharp cut-off; inactive = mostly below about 14%; also: read at 38.3 µM for the half of the compounds with a filed dose; 0% is about no effect
# The depositor's hits bear a star; ? = inconclusive; . = no result given; [ ] = another dose, or the depositor's remark. Unless noted, calls follow the shape of the dose curve; as a rule, active = well fitted curve in the direction sought with a large enough effect; inconclusive = small, poorly fitted or top-dose-only effect, or another doubt; inactive = no such curve, though single readings can be large; an effect the other way counts as inactive or inconclusive.
SMILES,Shiga inhibitor,Pf growth 96h,Pf growth 48h,NS1 inh,Sm TGR inh,Cycloheximide cs
CC(=O)Nc1ccc(C(=O)OCC(=O)NCc2ccc(Cl)cc2)cc1,-5.1,8.3%,8.3%,.,-5.9%,-5.1
CC(C)CC(=O)NC1CC(=O)N(c2ccc3c(c2)OCCO3)C1 (stereo not drawn),.,.,.,.,-4.0%,.
CSCCC(NS(=O)(=O)c1ccccc1F)C(=O)NCc1cccnc1 (stereo not drawn),.,20.2%,14.0%,.,0.9%,.
COc1cc2cc(CN(Cc3cccnc3)C(=O)NCc3ccccc3)c(=O)[nH]c2cc1OC,31.2,?,9.28µM*,-8.6%,-4.9%,-2.7
Cc1c(/C=N\NC(=O)c2ccc(F)cc2)cnn1C,26.5*,0.6%,24.7%,13.4%,1.4%,16.4
Cc1ccc(S(=O)(=O)Nc2ccc(Cl)cc2)cc1NC(=O)c1cc2c(s1)CCCC2,1.3,23.3%,17.2%,16.5%,1.0%,9.6
O=C(/C=C/Nc1ccc(Br)cc1F)c1ccco1,29.3,49.4%,311.7%,-34.6%,-21.5%,11.9
CCCC(=O)NCc1ccccc1Cl,24.1,25.6%,-3.4%,1.5%,.,12.3
COc1cccc(NS(=O)(=O)c2ccc3c(c2)N(C)C(=O)CC(=O)N3C)c1,.,.,.,.,1.1%,.
Cn1cc(CN2CCN(CCO)CC2)c(-c2ccc(Oc3ccccc3)cc2)n1,11.7,45.6%,0.3%,6.0%,-10.8%,-2.6
CCCCN(CC)C(=O)c1nn(C)c2c1CSc1ccccc1-2,.,.,.,.,44.7µM*,.
CC(=O)c1ccc(OCCCOc2cccc3cccnc23)cc1,-3.5,36.4%,?,-39.1%,-4.2%,2.6
COc1cc(NC(=O)C2CCC(CNc3c(N4CCCCC4)c(=O)c3=O)CC2)cc(OC)c1 (stereo not drawn),-1.6,5.1%,11.7µM*,-37.0%,3.5%,1.0
Cc1sc2nc(SCC(=O)N(C)c3ccccc3)n(C)c(=O)c2c1C,-4.8,-3.0%,8.28µM*,-4.6%,0.7%,-6.0
O=C1Nc2ccccc2O/C1=C\c1ccccc1Br,-3.4,?,.,-0.5%,-8.2%,1.8
COc1ccccc1/C=C/C(=O)OC(C)CN1CCCCC1 (stereo not drawn),24.4,?,?,12.6%,5.2%,3.2
CC(C)c1nn2c(=O)cc(COC(=O)c3ccccc3Cl)nc2s1,.,.,.,.,11.6%,.
CCN1CCN(C(=O)c2ccc3c(c2)N(Cc2ccccc2F)C(=O)c2ccccc2S3=O)CC1 (stereo not drawn),.,.,.,.,6.6%,.
CCc1ccc(CNC(=O)CCCN2C(=O)c3cccnc3Oc3ccc(Cl)cc32)cc1,.,.,.,.,1.9%,.
COc1ccc(/C=N/NS(=O)(=O)c2ccccc2)cc1OC,-4.9,?,1.4%,5.2%,-6.9%,-2.2
CCOC(=O)c1ccc(NC(=O)CCNS(=O)(=O)c2cccs2)cc1,-1.0,14.2%,-1.9%,-15.5%,3.2%,2.1
CCNS(=O)(=O)c1cc(OC)ccc1OC,-13.4,?,.,-6.6%,3.4%,0.6
COc1ccc(C2C(C(=O)N3CCC4(CC3)OCCO4)CC(=O)N2c2ccc(OC)cc2)cc1 (stereo not drawn),-7.0,.,11.7µM*,0.8%,-15.4%,-1.8
Cc1cccc(-n2ncc3c(NCCCO)ncnc32)c1,42.0,225.1%,.,-3.1%,?,38.1*
Cc1cc(C)cc(OC(C)C(=O)Nc2ccc3c(c2)n(C)c(=O)n3C)c1 (stereo not drawn),-0.9,0.928µM*,-5.5%,-10.5%,-23.3%,-2.5
SMILES,Shiga inhibitor,Pf growth 96h,Pf growth 48h,NS1 inh,Sm TGR inh,Cycloheximide cs
CC1=C(C(=O)Nc2cc(C(=O)N3CCN(c4cccc(C)c4C)CC3)ccc2C)SCCO1,-6.1,10.4µM*,-12.7%,-38.7%,1.4%,-7.8
COc1cccc(C(=O)N2C(C(=O)O)CSC2c2ccccc2Cl)c1 (stereo not drawn),-1.1,-0.6%,13.0%,3.8%,-11.3%,0.4
Cn1c(/C(C#N)=C(\O)c2ccc([N+](=O)[O-])cc2)nc2ccccc21,-1.7,53.2%[1.15 µM],7.4%,.,-2.7%,9.1
COc1ccc2nc(Sc3c([N+](=O)[O-])nc(C)n3Cc3ccccc3)[nH]c2c1,-11.5,?,22.5%,0.7%,-54.3%,-5.2
Nc1ncnc(N)c1N=Nc1ccccc1,-9.7,5.1%,?,-4.7%,-12.6%,0.2
Cc1ccc2nc(N3CCN(CCO)CC3)nc(-c3ccccc3)c2c1,-1.7,?,?,-0.6%,-6.6%,2.6
Cc1ccc(C(=O)Nc2ccc3c(c2)OCO3)cc1S(=O)(=O)N1CCCC1,44.7*,15.3%,?,-33.7%,-3.3%,45.9*
Cc1ccc(N(Cc2cc3ccc(C)cc3[nH]c2=O)C(=O)c2ccco2)cc1,-3.4,239.1%,-10.8%,2.2%,2.24µM*,-1.0
COc1ccc(S(=O)(=O)NNC(=O)c2ccc(-n3c(C)ccc3C)cc2)cc1,-14.1,?,?,0.3%,10µM*,0.6
O=C(NCc1ccccn1)c1cccc(NS(=O)(=O)c2ccccc2)c1,.,-3.8%,4.5%,.,?,.
COc1cccc(-c2nc(Oc3cc(C)cc(C)c3)c3ccccc3n2)c1O,23.4,-5.5%,30.4%,-1.1%,-4.6%,12.9
COc1ccccc1CNC(=O)Cn1cccc1C(=O)c1ccccc1,48.3*,14.5%,18.7%,-5.9%,0.8%,27.5
CCOC(=O)/C(N=Nc1ccc(F)cc1)=C(/O)c1ccc([N+](=O)[O-])cc1,-2.7,22.6%,.,0.5%,-7.4%,-2.6
CCN1C(=O)c2cccc3c(S(=O)(=O)N(C(=O)c4ccncc4)c4ccc(OC)cc4)ccc1c23,23.8,13.1µM*,14.7µM*,?,-11.9%,0.9
Cc1cccc(NC(=O)Cn2nc3c4ccccc4n(Cc4ccccc4)cc-3c2=O)c1,.,.,.,.,0.6%,.
CN(C)/C=C/C(=O)c1ccc(Br)s1,54.2*,-2.9%,43.3%,-44.4%,-14.6%,21.0*
COc1ccc(N(C)S(=O)(=O)c2cccc(C(=O)Nc3nnc(C4CC4)s3)c2)cc1,-17.5,?,?,4.1%,12.0%,-1.0
COc1ccc(N(C)S(=O)(=O)c2cccc(C(=O)NCc3ccc(C)cc3)c2)cc1,.,5.86µM*,-10.8%,.,4.5%,.
O=C(NCCc1ccccc1)C(c1ccncc1)N(C(=O)c1csnn1)C1CC1 (stereo not drawn),10.5,11.7µM*,-17.0%,15.4%,-20.3%,-2.7
CN1CCN(c2nc(-c3ccccc3)c3cc(Cl)ccc3n2)CC1,-11.8,5.3%,?,-8.6%,7.0%,4.2
COc1ccc(OC)c(CNC(=O)c2ccc(Sc3ccc(Cl)cc3)c(NC(C)=O)c2)c1,.,.,.,.,-2.1%,.
Cc1occc1C(=O)N/N=C/C(Br)=C\c1ccccc1,49.7*,1.31µM*,204.3%,-46.4%,-21.2%,43.2*
C=CCC1(CC=C)CCCN1C(=O)C1CCC(=O)N(CCc2ccccc2)C1 (stereo not drawn),101.9*,?,?,-2.0%,3.0%,76.7*
Cc1cc2oc(C(=O)N(Cc3ccco3)C3CCS(=O)(=O)C3)cc(=O)c2cc1Cl (stereo not drawn),12.0,-15.7%,-11.7%,-7.9%,50.1µM*,-0.6
